Records with an inconclusive call do not appear. Calls of active or inactive are those of the source. Unless noted, the call rests on the fitted dose curve; in most records, active means well fitted curve in the direction sought with a large enough effect in the repeat runs; inconclusive means weak or mixed curves; inactive means no such curve, though single readings can be large; an effect the other way counts as inactive or inconclusive.
Key:
[1] = qHTS assay to identify small molecule antagonists of the glucocorticoid receptor (GR) signaling pathway - cell viability counter screen (AID 720693); further: nearly all actives have a fitted effect of over 55% in size
[2] = qHTS assay for identifying genotoxic compounds that show differential cytotoxicity against isogenic chicken DT40 cell lines with known DNA damage response pathways - wild type cell line (AID 743012); further: nearly all actives have a fitted effect of over 60% in size; further: potency means the concentration at half of the fitted maximal effect
Procedure, shortened: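 Wild type DT40, 300 cells/well, ~0.5 h settle at 37 C/5% CO2; compounds in DMSO added by pintool; 40 h at 37 C/5% CO2; CellTiter-Glo, 30 min RT; luminescence.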

[3] = qHTS assay for identifying genotoxic compounds that show differential cytotoxicity against isogenic chicken DT40 cell lines with known DNA damage response pathways - Rev3 mutant cell line (AID 743014); further: nearly all actives have a fitted effect of over 55% in size; further: potency means the concentration at half of the fitted maximal effect
[4] = qHTS assay for identifying genotoxic compounds that show differential cytotoxicity against isogenic chicken DT40 cell lines with known DNA damage response pathways - Rad54/Ku70 mutant cell line (AID 743015); further: nearly all actives have a fitted effect of over 60% in size; further: potency means the concentration at half of the fitted maximal effect
[5] = qHTS assay to identify small molecule antagonists of the androgen receptor (AR) signaling pathway using the MDA cell line - cell viability counter screen (AID 743041; further: nearly all actives have a fitted effect of over 45% in size)
Procedure, shortened: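 Same-well cytotoxicity was assessed by CellTiter-Fluor in MDA-kb2 AR-luc cells after 16 h of compound treatment under R1881 agonism.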

[6] = qHTS assay to identify small molecule antagonists of the androgen receptor (AR) signaling pathway - cell viability counter screen (AID 743033; further: nearly all actives have a fitted effect of over 45% in size)
[7] = target: Androgen receptor (Homo sapiens) (UniProt P10275); assay: qHTS assay to identify small molecule agonists of the androgen receptor (AR) signaling pathway using the MDA cell line (AID 743040; further: nearly all actives have a fitted effect of over 20% in size)
Androgen receptor (Homo sapiens), sequence (P10275 whole entry, looked up): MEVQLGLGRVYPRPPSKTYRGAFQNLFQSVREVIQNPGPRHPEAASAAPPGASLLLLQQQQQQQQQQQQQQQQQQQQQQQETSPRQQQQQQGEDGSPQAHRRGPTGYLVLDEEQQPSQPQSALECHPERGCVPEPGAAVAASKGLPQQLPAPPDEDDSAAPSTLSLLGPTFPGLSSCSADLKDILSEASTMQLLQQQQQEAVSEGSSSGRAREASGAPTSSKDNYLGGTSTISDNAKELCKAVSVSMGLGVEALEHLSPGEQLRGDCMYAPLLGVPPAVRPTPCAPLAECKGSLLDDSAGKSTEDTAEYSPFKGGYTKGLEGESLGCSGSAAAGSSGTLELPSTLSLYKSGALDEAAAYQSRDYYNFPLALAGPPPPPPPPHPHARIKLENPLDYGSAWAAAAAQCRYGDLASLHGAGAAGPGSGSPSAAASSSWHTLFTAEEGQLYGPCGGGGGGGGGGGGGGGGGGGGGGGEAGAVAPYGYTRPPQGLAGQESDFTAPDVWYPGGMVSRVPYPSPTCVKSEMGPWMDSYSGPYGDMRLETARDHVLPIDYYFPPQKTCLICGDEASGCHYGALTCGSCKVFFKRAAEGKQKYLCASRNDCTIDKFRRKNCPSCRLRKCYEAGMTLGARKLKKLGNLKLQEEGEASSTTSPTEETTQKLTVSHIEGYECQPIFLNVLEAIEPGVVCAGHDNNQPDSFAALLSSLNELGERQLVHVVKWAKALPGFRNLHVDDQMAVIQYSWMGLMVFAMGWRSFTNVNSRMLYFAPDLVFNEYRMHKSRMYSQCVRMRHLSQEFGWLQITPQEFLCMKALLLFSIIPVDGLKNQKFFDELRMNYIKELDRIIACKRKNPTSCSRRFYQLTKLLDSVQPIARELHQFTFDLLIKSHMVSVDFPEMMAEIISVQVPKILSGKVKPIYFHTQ
Procedure, shortened: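 Human breast carcinoma MDA-kb2 reporter cells (MMTV-luc, AR/GR elements) were treated for 16 h at 37C in 0% CO2 following a 5 h settling period. Signal was quantified by ONE-Glo luminescence.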

[8] = target: Androgen receptor (Homo sapiens) (UniProt P10275); assay: qHTS assay to identify small molecule antagonists of the androgen receptor (AR) signaling pathway using the MDA cell line (AID 743042; further: nearly all actives have a fitted effect of over 55% in size)
Procedure, shortened: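 MDA-kb2 breast carcinoma cells carrying MMTV-luciferase (AR/GR responsive) were co-treated with compounds and the agonist R1881 for 16 h at 37C. Inhibition read as ONE-Glo luminescence; CellTiter-Fluor fluorescence measured in parallel for cytotoxicity.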

[9] = target: Androgen receptor (Homo sapiens) (UniProt P10275); assay: qHTS assay to identify small molecule antagonists of the androgen receptor (AR) signaling pathway (AID 743035; active means well fitted inhibition curve with a large enough effect in the signal ratio in the repeat runs, not every such curve was filed as active; the % refers to the signal ratio)
Procedure, shortened: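 Fluorescence from a beta-lactamase FRET substrate (LiveBLAzer B/G, 2 h, room temperature) measured inhibition of R1881-stimulated signaling in GeneBLAzer AR-UAS-bla HEK293 cells exposed to compound for 16 h at 37C.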

[10] = target: Androgen receptor (Homo sapiens) (UniProt P10275); assay: qHTS assay to identify small molecule agonists of the androgen receptor (AR) signaling pathway (AID 743036; active means well fitted activation curve with a large enough effect in the signal ratio in the repeat runs, with a control signal flat, not every such curve was filed as active; the % refers to the signal ratio)
Procedure, shortened: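 AR-UAS-bla HEK293 cells, plated 4 h before dosing, were treated with compound for 16 h at 37C. beta-Lactamase reporter read after 2 h with LiveBLAzer B/G FRET substrate at room temperature.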

Measured: Potency

C1=Cc2ccccc2C1
inactive: [1] | [2] | [3] | [4] | [5]

Cn1sccc1=O
active: [2] 2.43 µM | [3] 3.06 µM | [4] 4.86 µM
inactive: [1] | [5]

O=C(O)/C=C/c1cnc[nH]1
inactive: [1] | [2] | [3] | [4] | [5]

O=C1CCCCCO1
inactive: [1] | [2] | [3] | [4] | [5]

Cc1occc1S
inactive: [1] | [6] | [5]
active: [2] 54.5 µM | [3] 61.1 µM

C=C(C)C(=O)OCCN(C)C
inactive: [1] | [2] | [3] | [6] | [5]

CCCCCCCCCCCCCCC1CO1 (stereo not given)
inactive: [1] | [2] | [3] | [4] | [5]

NC(N)=N/N=C/c1c(Cl)cccc1Cl
active: [2] 11.9 µM | [3] 23.7 µM | [4] 21.1 µM
inactive: [1] | [7]

CCCCc1cc2ccccc2c(OCCN(C)C)n1
inactive: [1] | [6] | [5]
active: [2] 6.39 µM | [3] 9.02 µM

CN1CCN(C2=Nc3ccccc3Sc3ccc(Cl)cc32)CC1
active: [2] 8.41 µM | [3] 6.68 µM | [4] 10.6 µM
inactive: [1] | [7] | [5] | [8]

CCCCCCCCCC(=O)OCC
inactive: [1] | [2] | [3] | [6]

CCN(CC)CCOc1ccc2c(c1)C(=O)c1cc(OCCN(CC)CC)ccc1-2
inactive: [1] | [5]
active: [2] 5.31 µM | [3] 2.66 µM | [4] 5.96 µM

C1CCC2OC2C1 (stereo not given)
not listed: [4]
inactive: all other assays above

Reference: PubChem BioAssay (Tox21)
